From PubChem BioAssay (NCATS)
Inconclusive results are not listed. Where a call stands in place of a potency, no number is given. Unmarked numbers belong to inactive results. The source made the active and inactive calls. The call rests on the fitted dose curve; in most records, active means well fitted inhibition curve with a large enough effect; inconclusive means small, poorly fitted or top-dose-only effect; inactive means no such curve, though single readings can be large or run the other way.

tested on: Zika virus NS2B-NS3 protease (unlinked complex); experiment: Primary screen GU Rhodamine qHTS for Zika virus inhibitors: Unlinked NS2B-NS3 protease assay (AID 1347159); settings: Recombinant ZIKV NS2B-NS3 protease, Rhodamine110 substrate fluorescence; series mostly up to 107 µM; further: nearly all actives have a fitted effect of over 60% in size
Summary of the method: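 In dose–response format, inhibition of unlinked protease (25 nM) was measured with 1.5 microM bis-peptide Rhodamine110 substrate. Aprotinin served as the intraplate control.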

SMILES | Potency | activity change, negative = inhibition
Cc1c[nH]c2nccc(Oc3c(F)cc(Nc4cc(Cl)nc(N)n4)cc3F)c12 | inactive | 
C=C[C@H]1[C@H](O[C@@H]2O[C@H](CO)[C@@H](O)[C@H](O)[C@H]2O)OC=C(C(=O)OC)[C@H]1C/C=C(/C=O)[C@@H]1C(C(=O)OC)=CO[C@@H](O[C@@H]2O[C@H](CO)[C@@H](O)[C@H](O)[C@H]2O)[C@@H]1C=C | inactive | 
O=C(Nc1c(-c2cccs2)nc2ccccn12)c1ccc(Cl)cc1 | inactive | 
Cc1nc(Nc2n[nH]c3c2CN(C(=O)NC(CN(C)C)c2ccccc2)C3(C)C)c2sccc2n1 (centres undefined) | inactive | 
Cc1c2cc(c(C(=O)O)c1C)OC1OC(C(O)C(O)C1O)C(O)C(O)C1OC(O2)C(O)C(O)C1O (centres undefined) | inactive | 
CN(C)CCCCC(=O)Nc1ccc(NC(=S)NC(=O)c2ccc(C(C)(C)C)cc2)cc1 | inactive | 
C=CC(C)(O)CC/C=C(\C)C(=O)OC1C(O)C(CO)OC(OC(=O)C23CCC(C)(C)CC2C2=CCC4C5(C)CCC(OC6OC(COC7OCC(OC(C)=O)C(O)C7OC7OC(COC(C)=O)C(O)C(O)C7O)C(O)C(O)C6O)C(C)(C)C5CCC4(C)C2(C)C(O)C3O)C1OC1OCC(OC2OCC(O)C(OC3OCC(O)C(O)C3O)C2O)C(O)C1O (centres undefined) |  | 18.4% [at 19.1 µM]
COC(=O)C1=COC(OC2OC(CO)C(O)C(O)C2O)C2C1C=CC2(O)CO (centres undefined) | inactive | 
COc1cccc2cc3c(c(O[C@@H]4O[C@H](CO[C@@H]5O[C@H](CO)[C@@H](O)[C@H](O)[C@H]5O)[C@@H](O)[C@H](O)[C@H]4O)c12)C(C)OC3=O (some centres undefined) | inactive | 
